Measured values published in PubChem BioAssay AID1159580 (chemical genetic matrix, 2015).
“And” between values parts separate entries of the source, which are not always exact repeats. Equal values may be shown once. Screen size: about 5,500 compounds; about 2,000 (36%) were called active. Inconclusive results (about 18%) are left out. No stated cut-off is given here; in the data, active means normalized growth mostly below about 0.91 (no sharp cut-off); inconclusive means no clear call, values can overlap the other calls; inactive means mostly above about 0.92. The list shows a part of the results.

Assay: chemical genetic growth profiling, strain panel (AID 1159580);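 further: tested at 20 µM; growth read once vehicle control cultures reached saturation at 30 °C; 1 = growth at the plate median or of vehicle wells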
Conditions: S. cerevisiae deletion strains, growth OD

Measured: normalized growth

CC(=O)Nc1nnc(S(N)(=O)=O)s1
inactive: locus YAL013W, strain DEP1, stronger effect = lower value 0.987 | locus YAL021C, strain ccr4, stronger effect = lower value 1 | locus YAL026C, strain drs2, stronger effect = lower value 1 | locus YAL030W, strain snc1, stronger effect = lower value 1.02 | locus YAL040C, strain CLN3, stronger effect = lower value 0.992 | locus YBL061C, strain skt5, stronger effect = lower value 1.01 | locus YBR009C, strain hhf1, stronger effect = lower value 0.991 | locus YBR021W, strain FUR4, stronger effect = lower value 0.944 | locus YBR023C, strain chs3, stronger effect = lower value 1.01 | locus YBR171W, strain sec66, stronger effect = lower value 1.02 | locus YBR229C, strain ROT2, stronger effect = lower value 0.95 | locus YBR231C, strain swc5, stronger effect = lower value 1.01 | locus YBR279W, strain paf1, stronger effect = lower value 1.01 | locus YCL011C, strain gbp2, stronger effect = lower value 1.02 | locus YCL016C, strain dcc1, stronger effect = lower value 1 | locus YCL029C, strain bik1, stronger effect = lower value 0.987 | locus YCL061C, strain MRC1 (second series), stronger effect = lower value 0.999 | locus YCL069W, strain vba3, stronger effect = lower value 1.02 | locus YCR088W, strain abp1, stronger effect = lower value 1.01 | locus YDL005C, strain med2, stronger effect = lower value 0.997 | locus YDL040C, strain nat1, stronger effect = lower value 1.01 | locus YDL185W, strain tfp1, stronger effect = lower value 0.998 | locus YDR001C, strain nth1, stronger effect = lower value 1.01 | locus YDR069C, strain doa4, stronger effect = lower value 1.01 | locus YDR101C, strain arx1, stronger effect = lower value 0.998 | locus YDR137W, strain rgp1, stronger effect = lower value 1 | locus YDR159W, strain sac3, stronger effect = lower value 0.99 | locus YDR195W, strain ref2 1.01 | locus YDR297W, strain sur2, stronger effect = lower value 1.01 | locus YDR334W, strain swr1, stronger effect = lower value 1.01 | locus YDR335W, strain msn5, stronger effect = lower value 1 | locus YDR388W, stronger effect = lower value 0.959 | locus YDR392W, strain spt3, stronger effect = lower value 1 | locus YDR502C, strain sam2, stronger effect = lower value 0.943 | locus YEL003W, strain gim4, stronger effect = lower value 1.01 | locus YEL037C, strain rad23, stronger effect = lower value 1.02 | locus YEL061C, strain CIN8 (second series), stronger effect = lower value 1.02 | locus YER002W, strain NOP16, stronger effect = lower value 1.03 | locus YER015W, strain faa2, stronger effect = lower value 0.997 | locus YER016W, strain bim1, stronger effect = lower value 0.99 | locus YER110C, stronger effect = lower value 1.01 | locus YER111C, strain swi4, stronger effect = lower value 1.01 | locus YER155C, strain BEM2 (second series), stronger effect = lower value 1.03 | locus YER155C, strain BEM2, stronger effect = lower value 1.01 | locus YFR010W, strain ubp6, stronger effect = lower value 1.03 | locus YGL078C, strain dbp3, stronger effect = lower value 1 | locus YGL167C, strain pmr1, stronger effect = lower value 1.01 | locus YGL173C, strain kem1, stronger effect = lower value 1.02 | locus YGL227W, strain vid30, stronger effect = lower value 1.01 | locus YGL240W, strain doc1, stronger effect = lower value 1.01 | locus YGL253W, strain hxk2, stronger effect = lower value 1.01 | locus YGR252W, strain gcn5, stronger effect = lower value 0.824 | locus YHR013C, strain ard1, stronger effect = lower value 1.02 | locus YHR027C, strain rpn1, stronger effect = lower value 0.999 | locus YHR079C, strain IRE1 (second series), stronger effect = lower value 0.996 | locus YHR079C, strain IRE1, stronger effect = lower value 0.969 | locus YHR094C, strain hxt1, stronger effect = lower value 0.985 | locus YHR142W, strain chs7, stronger effect = lower value 1.01 | locus YHR200W, strain rpn10, stronger effect = lower value 0.985 | locus YIL125W, strain kgd1, stronger effect = lower value 1.01 | locus YIR030C, strain dcg1, stronger effect = lower value 1.01 | locus YJL092W, strain hpr5, stronger effect = lower value 1.02 | locus YJL095W, strain BCK1 (second series), stronger effect = lower value 1.01 | locus YJL115W, strain asf1, stronger effect = lower value 1.02 | locus YJL129C, strain trk1, stronger effect = lower value 1.02 | locus YJL134W, strain LCB3, stronger effect = lower value 0.938 | locus YJL154C, strain vps35, stronger effect = lower value 1.02 | locus YJL164C, strain tpk1, stronger effect = lower value 1 | locus YJL166W, strain qcr8, stronger effect = lower value 1.01 | locus YJL168C, strain set2, stronger effect = lower value 0.979 | locus YJR066W, strain TOR1, stronger effect = lower value 0.97 | locus YJR075W, strain HOC1, stronger effect = lower value 1.01
active: locus YDL035C, strain GPR1, stronger effect = lower value 0.538 | locus YDL074C, strain BRE1, stronger effect = lower value 0.709 | locus YDL101C, strain DUN1, stronger effect = lower value 0.878 | locus YDL134C, strain PPH21, stronger effect = lower value 0.621 | locus YDL192W, strain arf1, stronger effect = lower value 0.915 | locus YDR162C, strain NBP2, stronger effect = lower value 0.126 | locus YDR318W, strain mcm21, stronger effect = lower value 0.917 | locus YEL061C, strain CIN8, stronger effect = lower value 0.728 | locus YER167W, strain BCK2, stronger effect = lower value 0.748 | locus YGL086W, strain mad1, stronger effect = lower value 0.864 | locus YGL248W, strain PDE1, stronger effect = lower value 0.585 | locus YGR078C, strain PAC10, stronger effect = lower value 0.477 | locus YGR135W, strain pre9, stronger effect = lower value 0.81 | locus YHR129C, strain ARP1, stronger effect = lower value 0.728 | locus YIL066C, strain RNR3, stronger effect = lower value 0.24 | locus YIL073C, strain SPO22, stronger effect = lower value 0.202 | locus YJL187C, strain SWE1 (second series), stronger effect = lower value 0.793 | locus YJR043C, strain POL32, stronger effect = lower value 0.398
0.707 (active) and 1 (inactive): locus YHR030C, strain SLT2, stronger effect = lower value
0.773 (active) and 0.995 (inactive): locus YJL095W, strain BCK1, stronger effect = lower value
